Values without a mark were called inactive.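 Rule for the calls: active = AUC reduced over 20% with Padj below 0.05 in at least 2 of 3 replicates; inactive = otherwise.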
Tested on: Akkermansia muciniphila
Test: growth AUC relative to DMSO control (median of replicates) (fraction); higher = more growth (less inhibition), active = hit call of the paper
Details: 20 µM; 24 h
How it was run: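 Each value is the median of three biological replicates, grown on separate days, of a gut bacterial monoculture incubated anaerobically at 37 °C in mGAM with 20 µM compound (1% DMSO). Cultures started at OD600 0.05 and were read at OD600 hourly for 24 h, with the minimum OD set to 0. Area under the growth curve was normalised to the plate median of solvent-only wells, or to row and column medians on the industrial chemical plate.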

Point of comparison: `CCCCCCCC(=O)Oc1c(Br)cc(C#N)cc1Br`, “growth AUC” value 1.06. Against it:
- Nc1cccc(O)c1 — lower, 0.979
- CCc1cccc(C)c1NC(C)C(=O)O (racemic) — higher, 1.21
- CCc1ccc(C(c2ccc(CC)cc2)C(Cl)Cl)cc1 — lower, 0.859
- CC(C)N(C(=O)CS(=O)CC(=O)O)c1ccc(F)cc1 (centres undefined) — lower, 0.994
- O=[N+]([O-])c1ccc(Oc2c(Cl)cc(Cl)cc2Cl)cc1 — lower, 0.832
- CCOC(=O)c1nc(C(Cl)(Cl)Cl)n(-c2ccc(Cl)cc2Cl)n1 — lower, 0.908
- Cc1ccc2c(c1)[C@H](Nc1nc(N)nc(C(C)F)n1)[C@@H](C)C2 (some centres undefined) — lower, 0.985
- CCNc1nc(N)[nH]c(=O)n1 — lower, 1.01
- CN(C)C(=O)Nc1cc(C(C)(C)C)on1 — lower, 0.918
- O=C(NC(=O)c1c(F)cccc1F)Nc1cc(C(F)(F)F)cc(C(F)(F)F)c1Cl — lower, 0.695
- COC(=O)CSc1cc(N=c2sc(=O)n3n2CCCC3)c(F)cc1Cl — higher, 1.11
- CCN(Cc1c(F)cccc1Cl)c1c([N+](=O)[O-])cc(C(F)(F)F)cc1[N+](=O)[O-] — lower, 0.852
- CCNC(=O)[C@@H](C)OC(=O)Nc1ccccc1 — lower, 0.912
- CON=C(Cc1cccnc1)c1ccc(Cl)cc1Cl — the same, 1.06
- COC(=O)Nc1ccc(Cl)c(Cl)c1 — lower, 0.817
- CC[N+](CC)(CC(=O)Nc1c(C)cccc1C)Cc1ccccc1.O=C([O-])c1ccccc1 — higher, 1.24
- CC(C)(C)[C@@H](O)[C@@H](Cc1ccc(Cl)cc1)n1cncn1 (mixture of isomers) — higher, 1.1
- COCC(=O)N(c1c(C)cccc1C)C(C)C(=O)O (centres undefined) — higher, 1.09
- COC(=O)c1ccccc1S(=O)(=O)NC(=O)n1nc(OCC(C)O)n(C)c1=O (centres undefined) — lower, 0.933
- CCOC(=O)Cc1[nH]nc2ccc(Cl)cc12 — lower, 0.921
- CCCCCCCC/C=C\CCCCCCCC(N)=O — lower, 0.936
- COC1CCC2(CC1)NC(=O)C(c1cc(C)ccc1C)=C2OC1OC(CO)C(O)C(O)C1O (centres undefined) — higher, 1.1
- COC(=O)c1ccc(C(F)(F)F)nc1S(=O)(=O)[N-]C(=O)Nc1nc(OC)cc(OC)n1.[Na+] — lower, 0.963
- COC1CCC2(CC1)NC(=O)C(c1cc(C)ccc1C)=C2O (centres undefined) — lower, 0.863
- O=C(Nc1ccc(O)cc1-c1ccc(Cl)cc1)c1cccnc1Cl — lower, 0.889
- Cc1nn(C)c(F)c1C(=O)Nc1ccccc1C(C)CC(C)C (centres undefined) — lower, 0.94
- O=C(NCc1ncc(C(F)(F)F)cc1Cl)c1c(Cl)cccc1Cl — lower, 0.937
- CC1COc2ccccc2N1C(=O)C(Cl)Cl (centres undefined) — lower, 0.721
- CCc1cccc(C)c1NC(=O)C(=O)O — lower, 0.965
- Cc1[nH]oc(=O)c1N=Nc1ccccc1Cl — lower, 0.935
- COc1ccccc1C(=O)NS(=O)(=O)c1ccc(C(=O)NC2CC2)cc1 — lower, 0.895
- O=C(O)c1ccc(Cl)cc1Cl — lower, 0.987
- CCCCCCCC/C=C\CCCCCCCCCCCCC — lower, 0.969
- COC(=O)COc1ccc(Cl)cc1C — lower, 0.917
- CC(C)OC(=O)N[C@H](C(=O)N[C@H](C)c1nc2ccc(F)cc2s1)C(C)C — higher, 1.17
- CCNc1nc(N)nc(Cl)n1 — lower, 0.954
- Cc1nn(C)c(OCC(=O)c2ccccc2)c1C(=O)c1ccc(Cl)cc1Cl — lower, 1.04
- Cc1cc(C)c(C2=C(O)C3(CCCC3)OC2=O)c(C)c1 — lower, 1.01

From the supplement of paper PMC12669032
